Bioassay records: PubChem, National Center for Advancing Translational Sciences (NCATS)
KB-3-1 tox: kills parental KB-3-1 adenocarcinoma cells | AID 1347075 | KB-3-1 viability, CellTiter-Glo ATP luminescence, 72 h | 400,000 compounds, 1.4% hits | Potency, µM (top dose mostly 46.1 µM), most hits filed as cytotoxic; note: nearly all actives have a fitted effect of over 60% in size
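Parental KB-3-1 viability, qHTS format: 72 h compound exposure, 37 °C; CellTiter-Glo; media-only wells and DMSO plates as controls; concentration-effect fits on corrected data.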
MCF10A rereplic: inducers of DNA re-replication in MCF 10A breast cells | MCF 10A DNA re-replication, Hoechst nuclear intensity, 48 h | Potency, µM (titrated, usually from 46.1 µM), usual class: activators | 350,000 compounds, 2.9% hits; note: nearly all actives have a fitted effect of over 50% in size
KB-V1 cytotox: kills drug-selected multidrug resistant KB-V1 cells; KB-V1 MDR cells viability, CellTiter-Glo, 72 h; Potency, µM (titrated, usually from 46.1 µM), actives largely listed as cytotoxic; 400,000 compounds, 3.4% hits; AID 1347076; note: nearly all actives have a fitted effect of over 60% in size
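Drug-selected KB-V1 cells, grown in DMEM lacking phenol red with 10% FBS, receive compound titrations; after three days at 37 degrees C, surviving cell ATP is quantified by CellTiter-Glo luminescence and responses normalized and curve-fitted.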
Gal4-VP16 FLuc: Gal4-VP16 reporter inhibition counter-screen. 310,000 compounds, 3.5% hits. Potency, µM (series often up to 53.6 µM), most hits filed as inhibitors. Drosophila S2 Gal4-VP16 UAS-luciferase, luminescence, 20 h. AID 2546;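 note: Gal4-VP16 expression switched on by copper sulfate through the metallothionein promoter; nearly all actives have a fitted effect of over 50% in size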
SW480 rereplic: induces DNA re-replication in SW480 colon adenocarcinoma cells; SW480 DNA re-replication, Hoechst DNA content imaging, 48 h; Potency, µM (highest dose often 46.1 µM), most hits filed as activators; 340,000 compounds, 1.8% hits; AID 624297; note: nearly all actives have a fitted effect of over 55% in size
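Image-based DNA-content assay: after two days of treatment, nuclei were labelled with the DNA dye Hoechst and imaged, and hits were compounds raising the count of nuclei showing high fluorescence intensity.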
RORgamma inh: inhibitors of mouse ROR gamma transcriptional activity; 310,000 compounds, 5.4% hits; Potency, µM (titrated, usually from 53.6 µM), usual class: inhibitors; Drosophila S2 Gal4-RORgamma UAS-luciferase reporter, 20 h; AID 2551; P51450; note: nearly all actives have a fitted effect of over 60% in size
Target sequence (P51450 whole entry, looked up, the tested form may be a part): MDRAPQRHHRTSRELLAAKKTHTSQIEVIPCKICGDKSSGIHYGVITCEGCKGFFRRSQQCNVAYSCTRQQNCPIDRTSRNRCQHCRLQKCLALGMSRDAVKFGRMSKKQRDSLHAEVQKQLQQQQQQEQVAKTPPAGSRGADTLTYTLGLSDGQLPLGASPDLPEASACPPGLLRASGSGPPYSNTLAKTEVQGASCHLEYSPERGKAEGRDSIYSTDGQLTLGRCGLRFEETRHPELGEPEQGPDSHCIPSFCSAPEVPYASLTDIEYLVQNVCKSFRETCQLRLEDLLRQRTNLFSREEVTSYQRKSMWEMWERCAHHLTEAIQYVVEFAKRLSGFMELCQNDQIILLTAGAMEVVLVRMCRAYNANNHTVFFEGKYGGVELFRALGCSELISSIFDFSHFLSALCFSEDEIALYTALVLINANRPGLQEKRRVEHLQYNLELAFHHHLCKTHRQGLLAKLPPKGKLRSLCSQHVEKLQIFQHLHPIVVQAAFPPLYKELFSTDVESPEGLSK
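Luminescence from a UAS-regulated Photinus luciferase reporter in stably transfected Drosophila Schneider cells is measured; decreased signal marks ROR gamma inhibition. Fusion expression is induced by 700 uM copper sulfate for 20 hr.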
Large screens that a line does not name were inactive. Only some compounds are listed: those with a hit (about 10% of all), similar ones and a draw of the others. Calls come from the whole dose curve; as a rule, active = well fitted curve in the direction sought with a large enough effect; inconclusive = small, poorly fitted or top-dose-only effect, or another doubt; inactive = no such curve, though single readings can be large; an effect the other way counts as inactive or inconclusive.

CC1CCCCC1N1CN=C(Nc2nc3ccccc3s2)NC1 (centres undefined)	KB-V1 cytotox 18.4µM
CCN(CC)C(=O)Cn1c(=O)c2ccccc2n2c(=S)sc(-c3cccc(C)c3)c12	KB-V1 cytotox 2.9µM
O=C(NCCc1ccccc1)C(=O)NCCC1CCCCN1S(=O)(=O)c1cccs1 (centres undefined)	KB-V1 cytotox 2.3µM (no result: Gal4-VP16 FLuc, RORgamma inh)
CCc1ccc(-c2nc(CN3CCCC(C(=O)NCCc4ccc(OC)c(OC)c4)C3)c(C)o2)cc1 (centres undefined)	KB-3-1 tox 23µM, MCF10A rereplic inconclusive, KB-V1 cytotox 2.3µM
O=C(Nc1cccc(Cl)c1)Nc1cc(S(=O)(=O)N2CCCCC2)ccc1Cl	KB-3-1 tox inconclusive, MCF10A rereplic 6.5µM, KB-V1 cytotox inconclusive, Gal4-VP16 FLuc inconclusive, SW480 rereplic inconclusive, RORgamma inh inconclusive
O=C(/C=C/c1ccc(OC2CSC2)cc1)c1ccc(Cl)cc1	none
COc1cccc(CCN2C(=O)CCC3=C2CCC3=O)c1	none (no result: MCF10A rereplic, Gal4-VP16 FLuc, SW480 rereplic, RORgamma inh)
Cc1cc(OCCOCCNC(C)C)cc(C)c1Cl	KB-3-1 tox inconclusive, KB-V1 cytotox inconclusive
COc1ccccc1OCCn1cc(C(=O)c2ccco2)c2ccccc21	KB-V1 cytotox 13µM, Gal4-VP16 FLuc inconclusive
CCOC(=O)Nc1sc2c(c1C(N)=O)CCCC2	none (no result: MCF10A rereplic, Gal4-VP16 FLuc, SW480 rereplic, RORgamma inh)
COC(=O)c1c(-c2ccc(C)cc2)csc1NC(=S)NC(=O)c1cc(OC)cc(OC)c1	Gal4-VP16 FLuc 8.9µM, RORgamma inh 2.8µM
Cc1ccc(NC(=S)N(Cc2ccccc2)Cc2cccs2)c(C)c1	Gal4-VP16 FLuc inconclusive, RORgamma inh 7.08µM
CCC(C(=O)NC1CCCC1)N(C(=O)Cn1nnc(-c2ccc(C)o2)n1)c1ccc(OC)cc1 (centres undefined)	KB-V1 cytotox inconclusive, SW480 rereplic inconclusive
C=CCNC(=S)N/N=C/c1ccc(-c2ccc(Br)cc2)o1	Gal4-VP16 FLuc 0.4µM, SW480 rereplic inconclusive, RORgamma inh 0.35µM
CC(=O)c1ccc(NC(=O)C2CCCC2)cc1	none
C[C@@H]1CC[C@H]2C(=O)O[C@H](CN=[N+]=[N-])CN2[C@@H]1c1ccc(Br)cc1	none (no result: KB-3-1 tox, MCF10A rereplic, KB-V1 cytotox, SW480 rereplic)
COc1ccc2nc(NC(=O)C3CCN(S(=O)(=O)c4cccs4)CC3)sc2c1	KB-3-1 tox inconclusive, KB-V1 cytotox 23.1µM
COc1ccc(/C=C/C(=O)Nc2ccccc2)cc1OC	none
Cc1noc(C)c1COc1ccccc1C(=O)N1CCN(S(=O)(=O)c2ccc(C(C)C)cc2)CC1	none (no result: MCF10A rereplic, Gal4-VP16 FLuc, SW480 rereplic, RORgamma inh)
O=C(C1=C[C@H](c2csc3ccccc23)C[C@H](OCc2ccc(CO)cc2)O1)N1CCN(Cc2ccccc2)CC1	KB-3-1 tox inconclusive, MCF10A rereplic inconclusive
CC(C)COC(=O)N1CCN(S(=O)(=O)c2ccc3c(c2)CCC3)CC1	KB-V1 cytotox 15µM (no result: Gal4-VP16 FLuc, RORgamma inh)
O=C(C1CCN(S(=O)(=O)c2ccc(Cl)s2)CC1)N1CCN(c2ccccc2)CC1	KB-V1 cytotox 18µM (no result: Gal4-VP16 FLuc, RORgamma inh)
CCc1ccc(N(C2C=CS(=O)(=O)C2)S(=O)(=O)c2ccccc2)cc1 (centres undefined)	MCF10A rereplic inconclusive, SW480 rereplic inconclusive
Cc1cccc(N2CCN(C(=O)Cn3ncc4c3-c3cc(C)ccc3OC4)CC2C)c1 (centres undefined)	none (no result: MCF10A rereplic, Gal4-VP16 FLuc, SW480 rereplic, RORgamma inh)
CC(C)(C)NC[C@H](O)CSc1nc(-c2ccc(C(N)=O)s2)cs1	none (no result: KB-3-1 tox, KB-V1 cytotox)
CSCCC(NS(=O)(=O)c1ccc(C)cc1)C(=O)N1CCCCCCC1 (centres undefined)	KB-V1 cytotox 16µM (no result: Gal4-VP16 FLuc, RORgamma inh)
CC(C)C(=O)Nc1ccc(-c2nc3ccccc3c(=O)o2)cc1	Gal4-VP16 FLuc inconclusive, RORgamma inh 11µM
CCc1ccc(/C([O-])=C(/C(=S)NCCN2CCOCC2)[n+]2ccccc2)cc1	MCF10A rereplic 6.5µM
Cc1ccc(C)n1-c1ccccc1N	Gal4-VP16 FLuc 13µM, RORgamma inh 14µM (no result: KB-3-1 tox, MCF10A rereplic, KB-V1 cytotox, SW480 rereplic)
CCOC(=O)c1c(NC(=O)/C=C/C(=O)O)sc(C)c1-c1ccc(Cl)cc1	KB-3-1 tox inconclusive, MCF10A rereplic 2.9µM
CCN1CCN(c2ncnc3c2nnn3Cc2ccccc2)CC1	MCF10A rereplic inconclusive
